The record followed here is PubChem BioAssay (NCI).

Among the test systems are NCI-H23 lung; NCI-H226 lung; NCI-H322M lung; NCI-H460 lung; HOP-92 NSCLC; 786-0 renal; COLO 205 colon; DU-145 prostate; K-562 leukemia; MALME-3M melanoma; MDA-MB-231 breast; RXF 393 renal; SF-268 CNS; SF-295 CNS; SF-539 CNS; UACC-257 melanoma; M14 melanoma; NCI-H522 lung; A549/ATCC NSCLC.
Common to all, as to experiment: NCI-60 one-dose screen, 48 h (100 = growth as untreated, 0 = no growth, -100 = all killed)
Common to all, as to conditions: 10 µM unless noted

Structures are written as SMILES. Values joined by “and” are separate entries in the source; they are usually repeats but may differ in a detail not shown here. Identical values can stand only once. This is part of a sample that, as a whole, favours compounds with a hit. Of some 83,000 tested, about 20% had one in any assay.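 The test compound was applied at a single concentration to cells in 96-well plates for 48 hours, and percent growth was recorded.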 Active and inactive are the calls of the source. How the source made its calls: active means growth percent below 10; inactive means the rest.

Consider `OCCSc1ccc(Cl)cc1`, for which the growth was 112% (inactive) and 102% (inactive) in the test on NCI-H23 lung; 116% (inactive) and 99.3% (inactive) in the test with NCI-H226 lung; 114% (inactive) and 96% (inactive) with NCI-H322M lung; 108% (inactive) and 107% (inactive) in the test with NCI-H460 lung; 101% (inactive) and 97.7% (inactive) in the test on HOP-92 NSCLC; 108% (inactive) and 95.7% (inactive) with 786-0 renal. Also, the growth in the test with COLO 205 colon is 117% (inactive) and 104% (inactive); in the test with DU-145 prostate, 125% (inactive) and 107% (inactive); in the test with K-562 leukemia, 112% (inactive) and 136% (inactive); with MALME-3M melanoma it was 117% (inactive) and 83.8% (inactive); with MDA-MB-231 breast it was 115% (inactive) and 99.5% (inactive); with RXF 393 renal, 114% (inactive) and 108% (inactive). The growth in the test on SF-268 CNS was 124% (inactive) and 101% (inactive); in the test on SF-295 CNS, 94.9% (inactive) and 101% (inactive); in the test on SF-539 CNS, 108% (inactive) and 91.7% (inactive); in the test with UACC-257 melanoma, 114% (inactive) and 97.2% (inactive); with M14 melanoma, 107% (inactive) and 94.2% (inactive).

Consider `COc1ccc(COC=O)cc1`, for which the growth was 97.3% (inactive) in the test with NCI-H23 lung; 100% (inactive) in the test on NCI-H226 lung; 99.1% (inactive) in the test with NCI-H322M lung; 104% (inactive) with NCI-H460 lung; 109% (inactive) in the test with HOP-92 NSCLC; 95.5% (inactive) with NCI-H522 lung. Also, the growth was 106% (inactive) with A549/ATCC NSCLC; 103% (inactive) in the test on 786-0 renal; 108% (inactive) in the test on COLO 205 colon; 98.7% (inactive) in the test with DU-145 prostate; 96.5% (inactive) in the test on K-562 leukemia; 102% (inactive) in the test with MALME-3M melanoma. Also, the growth was 112% (inactive) in the test with MDA-MB-231 breast; 110% (inactive) in the test on RXF 393 renal; 95.9% (inactive) in the test with SF-268 CNS; 101% (inactive) with SF-295 CNS; 105% (inactive) in the test on SF-539 CNS; 98.5% (inactive) in the test with UACC-257 melanoma. The growth in the test on M14 melanoma is 104% (inactive).

For `Cc1ccc([N+](=O)[O-])cc1Br`, the growth in the test with NCI-H23 lung is 110% (inactive); in the test with NCI-H226 lung it was 98.4% (inactive); with NCI-H322M lung it was 111% (inactive); in the test with NCI-H460 lung, 94.4% (inactive); with HOP-92 NSCLC, 106% (inactive); in the test with NCI-H522 lung, 88% (inactive). Besides, the growth was 77.6% (inactive) in the test on A549/ATCC NSCLC; 96.6% (inactive) in the test with 786-0 renal; 99.9% (inactive) in the test with COLO 205 colon; 110% (inactive) in the test on DU-145 prostate; 86.3% (inactive) in the test with K-562 leukemia; 102% (inactive) in the test on MALME-3M melanoma. Besides, the growth in the test with MDA-MB-231 breast was 104% (inactive); in the test on RXF 393 renal, 111% (inactive); in the test with SF-268 CNS it was 104% (inactive); in the test with SF-295 CNS, 97.7% (inactive); with SF-539 CNS it was 91.7% (inactive); with UACC-257 melanoma, 79.7% (inactive). Moreover, the growth with M14 melanoma was 95.1% (inactive).

Turning to `CCN(CC)C(CC(=O)c1ccccc1)C(=O)c1ccccc1` (stereo not drawn), the growth with NCI-H23 lung is 102% (inactive); with NCI-H226 lung, 95% (inactive); with NCI-H322M lung, 107% (inactive); with NCI-H460 lung, 106% (inactive); in the test with HOP-92 NSCLC, 93.4% (inactive); with 786-0 renal, 93.5% (inactive). Moreover, the growth was 77.8% (inactive) with COLO 205 colon; 99.9% (inactive) in the test with DU-145 prostate; 38.2% (inactive) with K-562 leukemia; 104% (inactive) in the test with MALME-3M melanoma; 110% (inactive) with MDA-MB-231 breast; 115% (inactive) in the test on RXF 393 renal. The growth was 98% (inactive) in the test on SF-268 CNS; 103% (inactive) with SF-295 CNS; 101% (inactive) in the test on SF-539 CNS; 95.5% (inactive) in the test with UACC-257 melanoma; 105% (inactive) in the test with M14 melanoma.

As for `O=C(O)c1cc(=O)[nH]c(=O)[nH]1`, the growth in the test with NCI-H23 lung is 104% (inactive) and 4.68% (active); in the test on NCI-H226 lung it was 102% (inactive) and 95% (inactive); with NCI-H322M lung it was 89.8% (inactive) and 97.5% (inactive); in the test on NCI-H460 lung it was 111% (inactive) and 91.4% (inactive); in the test with NCI-H522 lung it was 89.7% (inactive) and 18.9% (inactive); in the test with A549/ATCC NSCLC, 98.3% (inactive). The growth in the test with 786-0 renal is 96.5% (inactive) and 103% (inactive); in the test on COLO 205 colon, 99.6% (inactive) and 89.3% (inactive); with DU-145 prostate, 116% (inactive) and 104% (inactive); in the test on K-562 leukemia, 106% (inactive) and 115% (inactive); in the test with MALME-3M melanoma it was 89.1% (inactive) and 116% (inactive); with MDA-MB-231 breast it was 97.2% (inactive) and 96.3% (inactive). Also, the growth with RXF 393 renal was 118% (inactive); with SF-268 CNS, 112% (inactive) and 100% (inactive); in the test with SF-295 CNS, 101% (inactive) and 124% (inactive); in the test on SF-539 CNS it was 104% (inactive) and 80.5% (inactive); in the test on UACC-257 melanoma it was 103% (inactive); in the test with M14 melanoma, 102% (inactive) and 111% (inactive).

For the molecule `CCC(C)NC(=O)c1ccccc1C` (stereo not drawn), the growth with NCI-H23 lung was 91.7% (inactive); in the test with NCI-H226 lung, 93.6% (inactive); in the test with NCI-H322M lung it was 97.7% (inactive); with NCI-H460 lung it was 102% (inactive); with HOP-92 NSCLC it was 84.5% (inactive); in the test on NCI-H522 lung it was 94.2% (inactive). Also, the growth in the test with A549/ATCC NSCLC was 100% (inactive); in the test with 786-0 renal, 95.7% (inactive); in the test on COLO 205 colon, 103% (inactive); with DU-145 prostate, 106% (inactive); in the test with K-562 leukemia, 129% (inactive); in the test with MALME-3M melanoma, 77.7% (inactive). Moreover, the growth is 104% (inactive) in the test with MDA-MB-231 breast; 96% (inactive) in the test on RXF 393 renal; 101% (inactive) in the test on SF-268 CNS; 100% (inactive) with SF-295 CNS; 96.6% (inactive) in the test with SF-539 CNS; 100% (inactive) in the test with UACC-257 melanoma. Besides, in the test with M14 melanoma, the growth is 95.3% (inactive).

In the case of `O=C(c1ccc(Cl)cc1)C1C(c2ccccc2)C1[N+](=O)[O-]` (stereo not drawn), the growth with NCI-H23 lung was 84.6% (inactive); in the test on NCI-H226 lung, 97.2% (inactive); with NCI-H322M lung, 89.8% (inactive); in the test with NCI-H460 lung, 104% (inactive); in the test with HOP-92 NSCLC, 80.9% (inactive); in the test with NCI-H522 lung it was 101% (inactive). For the same molecule, the growth in the test with A549/ATCC NSCLC was 98.6% (inactive); in the test with 786-0 renal it was 98.8% (inactive); in the test with COLO 205 colon, 111% (inactive); in the test on DU-145 prostate it was 105% (inactive); in the test with K-562 leukemia, 92.7% (inactive); with MALME-3M melanoma, 104% (inactive). Further, the growth in the test with MDA-MB-231 breast is 91.2% (inactive); in the test with RXF 393 renal, 106% (inactive); in the test on SF-268 CNS it was 98.1% (inactive); in the test with SF-295 CNS it was 103% (inactive); with SF-539 CNS, 103% (inactive); in the test on UACC-257 melanoma, 105% (inactive). In the test on M14 melanoma, the growth was 102% (inactive).
